From PubChem BioAssay (NCI)
About 83,000 compounds went through this panel and 20% of them were active in at least one assay; those are over-represented in the sample as a whole.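 How to read the values: 0–100, growth inhibition (40 = 60% inhibited); 0, no net growth; -100 to 0, cell death (-40 = 40% of starting cells died; -100 = all dead).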 Active and inactive are the calls of the source. How the source made its calls: active means growth percent below 10; inactive means the rest.

Columns and labels:
Assay in all cases: NCI-60 one-dose screen, 48 h (100 = growth as untreated, 0 = no growth, -100 = all killed)
Settings in all cases: 10 µM
SR leukemia = tested on: SR leukemia
RPMI-8226 leukemia = tested on: RPMI-8226 leukemia
OVCAR-8 ovarian = tested on: OVCAR-8 ovarian
OVCAR-5 ovarian = tested on: OVCAR-5 ovarian
OVCAR-4 ovarian = tested on: OVCAR-4 ovarian
SK-OV-3 ovarian = tested on: SK-OV-3 ovarian
IGROV1 ovarian = tested on: IGROV1 ovarian
OVCAR-3 ovarian = tested on: OVCAR-3 ovarian
HS 578T breast = tested on: HS 578T breast
NCI/ADR-RES ovarian = tested on: NCI/ADR-RES ovarian

Measured: growth

O=c1[nH]c2ccccc2cc1CSc1ccc(Nc2nccc(-c3ccc4ccccc4c3)n2)cc1
inactive: SR leukemia 80.7% | RPMI-8226 leukemia 67.5% | OVCAR-5 ovarian 62.9% | SK-OV-3 ovarian 116% | IGROV1 ovarian 73.9% | OVCAR-3 ovarian 13.1% | HS 578T breast 60.6% | NCI/ADR-RES ovarian 24.4%
active: OVCAR-8 ovarian -28% | OVCAR-4 ovarian -13.6%

O=C1N/C(=N\c2nccs2)S/C1=C\c1cccs1
inactive: SR leukemia 16.4% | RPMI-8226 leukemia 19.5% | OVCAR-8 ovarian 31.3% | OVCAR-5 ovarian 49.1% | OVCAR-4 ovarian 30.9% | SK-OV-3 ovarian 39.3% | IGROV1 ovarian 31.5% | OVCAR-3 ovarian 44.2% | HS 578T breast 49.9%
active: NCI/ADR-RES ovarian -0.769%

CC1CC(c2ccc(N(C)C)cc2)=NN1c1nc(O)c(C2=c3cc(Br)ccc3=NC2=O)s1 (stereo not given)
inactive: SR leukemia 67.6% | RPMI-8226 leukemia 28.1% | OVCAR-8 ovarian 83% | OVCAR-5 ovarian 123% | OVCAR-4 ovarian 94.5% | SK-OV-3 ovarian 91.3% | IGROV1 ovarian 110% | OVCAR-3 ovarian 73.6% | HS 578T breast 70%
active: NCI/ADR-RES ovarian 7.99%

COc1cc(/C=C/C(=O)c2cc(OC)c(OC)c(OC)c2)ccc1Oc1nc(Nc2ccc(F)cc2)nc(N(C)C)n1
active: SR leukemia -5.9% | RPMI-8226 leukemia -19.8% | OVCAR-8 ovarian -59.6% | OVCAR-5 ovarian -44.7% | IGROV1 ovarian -64.3% | NCI/ADR-RES ovarian -29.6%
inactive: OVCAR-4 ovarian 18.4% | SK-OV-3 ovarian 49.5% | OVCAR-3 ovarian 12.1% | HS 578T breast 16.1%

NS(=O)(=O)c1ccc(N=Nc2c(O)n(CC(=O)Nc3ccccc3Br)c3ccccc23)cc1
inactive: SR leukemia 41.3% | RPMI-8226 leukemia 37.3% | OVCAR-8 ovarian 18.6% | OVCAR-5 ovarian 70.2% | OVCAR-4 ovarian 69.4% | SK-OV-3 ovarian 41.5% | IGROV1 ovarian 26.4% | OVCAR-3 ovarian 45.7% | HS 578T breast 45.7% | NCI/ADR-RES ovarian 43.6%

N#Cc1c(NC(=O)c2ccc(C(F)(F)F)cc2C(F)(F)F)sc2c1CCC(=O)C2
active: SR leukemia -11.3% | RPMI-8226 leukemia 2.53% | OVCAR-8 ovarian -16.9% | OVCAR-5 ovarian -62.3% | OVCAR-4 ovarian -40.8% | SK-OV-3 ovarian -22.2% | IGROV1 ovarian -3.75% | OVCAR-3 ovarian -59.5% | HS 578T breast -5.88% | NCI/ADR-RES ovarian 1.12%

Nc1cc(-c2cccc(C(=O)NCc3ccc4c(c3)OCO4)c2)ccn1
inactive: SR leukemia 76.1% | RPMI-8226 leukemia 80.6% | OVCAR-8 ovarian 103% | OVCAR-5 ovarian 121% | OVCAR-4 ovarian 90.1% | SK-OV-3 ovarian 107% | IGROV1 ovarian 112% | OVCAR-3 ovarian 98.5% | HS 578T breast 94.4% | NCI/ADR-RES ovarian 88.5%

COc1ccc(CN2[C@H](C(=O)NCc3ccc(C(=O)NO)cc3)Cc3c([nH]c4ccccc34)[C@H]2C2CC2)cc1
inactive: SR leukemia 25.5% | RPMI-8226 leukemia 47.3% | OVCAR-8 ovarian 39.3% | OVCAR-5 ovarian 34.4% | OVCAR-4 ovarian 51.8% | SK-OV-3 ovarian 62% | IGROV1 ovarian 50.5% | OVCAR-3 ovarian 48.7% | HS 578T breast 32.6% | NCI/ADR-RES ovarian 84%

Cc1cccc(-c2nc(Nc3ccccc3C(=O)O)c3ccccc3n2)c1
inactive: SR leukemia 23% | RPMI-8226 leukemia 28.6% | OVCAR-8 ovarian 60.3% | OVCAR-5 ovarian 77% | OVCAR-4 ovarian 41.9% | SK-OV-3 ovarian 76.7% | IGROV1 ovarian 59.2% | OVCAR-3 ovarian 34.1% | HS 578T breast 16.6% | NCI/ADR-RES ovarian 24.8%

O=C(Nc1cccc([N+](=O)[O-])c1)Nc1cccc([N+](=O)[O-])c1
inactive: SR leukemia 88.7% | RPMI-8226 leukemia 31.9% | OVCAR-8 ovarian 88.7% | OVCAR-5 ovarian 94.1% | OVCAR-4 ovarian 73.6% | SK-OV-3 ovarian 129% | IGROV1 ovarian 88.6% | OVCAR-3 ovarian 60.7% | HS 578T breast 92.5% | NCI/ADR-RES ovarian 65.4%

COc1ccc(/C=C/C(=O)c2ccc(N3CCN(C)CC3)cc2)c(C(F)(F)F)c1
inactive: OVCAR-8 ovarian 49.6% | OVCAR-5 ovarian 86.4% | OVCAR-4 ovarian 43.9% | SK-OV-3 ovarian 63.7% | IGROV1 ovarian 55% | OVCAR-3 ovarian 46.9% | HS 578T breast 18.8% | NCI/ADR-RES ovarian 59.3%
active: SR leukemia 7.12% | RPMI-8226 leukemia 0.333%

CC(=O)Nc1ccc(-c2cn(-c3cccc(C(=O)Nc4cc(CN5CCOCC5)cc(C(F)(F)F)c4)c3)nn2)cn1
inactive: NCI/ADR-RES ovarian 67.9%
active: SR leukemia 0.486% | RPMI-8226 leukemia 2.68% | OVCAR-8 ovarian -37% | OVCAR-5 ovarian -95% | OVCAR-4 ovarian -82.6% | SK-OV-3 ovarian -67.6% | IGROV1 ovarian -84.6% | OVCAR-3 ovarian -54.5% | HS 578T breast -46.2%

N#Cc1ccc(-c2nn(-c3ccc(C(=O)O)cc3)cc2CNc2cccc(Br)c2)cc1
inactive: SR leukemia 40.2% | RPMI-8226 leukemia 33.1% | OVCAR-8 ovarian 49% | OVCAR-5 ovarian 99.6% | OVCAR-4 ovarian 75.5% | SK-OV-3 ovarian 112% | IGROV1 ovarian 79% | OVCAR-3 ovarian 38.7% | HS 578T breast 52.6% | NCI/ADR-RES ovarian 13%

CN1C(=O)/C(=C/c2nccs2)SC1=S
inactive: SR leukemia 52.3% | RPMI-8226 leukemia 97.2% | OVCAR-8 ovarian 91.5% | OVCAR-5 ovarian 95.6% | OVCAR-4 ovarian 84.1% | SK-OV-3 ovarian 105% | IGROV1 ovarian 63.8% | OVCAR-3 ovarian 114% | HS 578T breast 86.5% | NCI/ADR-RES ovarian 93.5%

COC1=C[C@@]23CCC(=O)N2CCc2cc4c(cc2[C@H]3[C@H]1OC(=O)C(C)(C)O)OCO4
inactive: SR leukemia 96.1% | RPMI-8226 leukemia 92.3% | OVCAR-8 ovarian 109% | OVCAR-5 ovarian 101% | OVCAR-4 ovarian 98.6% | SK-OV-3 ovarian 120% | IGROV1 ovarian 103% | OVCAR-3 ovarian 106% | HS 578T breast 98.1% | NCI/ADR-RES ovarian 97.4%

N#Cc1c(NC(=O)c2ccc(C(F)(F)F)cc2)sc2c1CCC(=O)C2
active: RPMI-8226 leukemia 7.34% | OVCAR-8 ovarian -32.3% | OVCAR-5 ovarian -80.6% | OVCAR-4 ovarian -24.6% | SK-OV-3 ovarian -54.1% | IGROV1 ovarian -79.3% | OVCAR-3 ovarian -92.9% | HS 578T breast -27.1% | NCI/ADR-RES ovarian -44.8%
inactive: SR leukemia 11.3%

CC(=O)Oc1ccccc1C(=O)Oc1ccc(C(=O)/C=C/c2ccncc2)cc1
active: SR leukemia 7.37%
inactive: RPMI-8226 leukemia 13.6% | OVCAR-8 ovarian 30.8% | OVCAR-5 ovarian 62.7% | OVCAR-4 ovarian 59.9% | SK-OV-3 ovarian 96.7% | IGROV1 ovarian 22.3% | OVCAR-3 ovarian 19.5% | HS 578T breast 32.8% | NCI/ADR-RES ovarian 63.5%

CC(=O)c1ccc(Nc2nc(SC(C)C)nc(-c3ccccc3)c2C#N)cc1
inactive: SR leukemia 70% | RPMI-8226 leukemia 90.3% | OVCAR-5 ovarian 55.8% | SK-OV-3 ovarian 36.2% | OVCAR-3 ovarian 25.3% | HS 578T breast 28.2%
active: OVCAR-8 ovarian 5.17% | OVCAR-4 ovarian -19.1% | IGROV1 ovarian 8.92% | NCI/ADR-RES ovarian 1.21%

COc1cc(/C=C/C(=O)c2ccc(S(=O)(=O)NCCNc3nc(Nc4ccc(F)cc4)nc(N(C)C)n3)cc2)cc(OC)c1OC
inactive: OVCAR-4 ovarian 22.8% | SK-OV-3 ovarian 109% | HS 578T breast 67.3% | NCI/ADR-RES ovarian 46.6%
active: SR leukemia 3.14% | RPMI-8226 leukemia 7.35% | OVCAR-8 ovarian -65% | OVCAR-5 ovarian -23.4% | IGROV1 ovarian -48.9% | OVCAR-3 ovarian -88.1%

COc1ccc(/C=C/C(=O)c2ccc(S(=O)(=O)NCCNc3nc(Nc4ccc(F)cc4)nc(N(C)C)n3)cc2)cc1
active: SR leukemia 3.4%
inactive: RPMI-8226 leukemia 10.5% | OVCAR-8 ovarian 50.6% | OVCAR-5 ovarian 42.5% | OVCAR-4 ovarian 21.8% | SK-OV-3 ovarian 76% | IGROV1 ovarian 43.6% | OVCAR-3 ovarian 15.7% | HS 578T breast 39% | NCI/ADR-RES ovarian 28.1%

CCCCSc1nc(Nc2ccc(/C(C)=N/NC(N)=S)cc2)c(C#N)c(-c2ccccc2)n1
active: OVCAR-4 ovarian 5.32%
inactive: SR leukemia 61.6% | RPMI-8226 leukemia 47.3% | OVCAR-8 ovarian 15.1% | OVCAR-5 ovarian 60.4% | SK-OV-3 ovarian 108% | IGROV1 ovarian 57.6% | OVCAR-3 ovarian 13.4% | HS 578T breast 43.6% | NCI/ADR-RES ovarian 25.3%

COc1cc(C2CC(c3ccc(C)cc3)=Nc3c(N)nc(N)nc3N2)ccc1Oc1nc(Nc2ccc(F)cc2)nc(N(C)C)n1 (stereo not given)
active: SR leukemia 0.613%
inactive: RPMI-8226 leukemia 22.3% | OVCAR-8 ovarian 61.2% | OVCAR-5 ovarian 99.6% | OVCAR-4 ovarian 50.9% | SK-OV-3 ovarian 100% | IGROV1 ovarian 53.8% | OVCAR-3 ovarian 56.2% | HS 578T breast 57.6% | NCI/ADR-RES ovarian 51.7%

Cc1ccc(/C(CSc2nnc(-c3c[nH]c4ccccc34)n2-c2ccccc2)=N/O)cc1
inactive: SK-OV-3 ovarian 11.5% | OVCAR-3 ovarian 14.7%
active: SR leukemia 9.79% | RPMI-8226 leukemia -19.1% | OVCAR-8 ovarian -27.8% | OVCAR-5 ovarian -48.9% | OVCAR-4 ovarian -87.2% | IGROV1 ovarian -62.4% | HS 578T breast -53.5% | NCI/ADR-RES ovarian -68.4%

Cc1noc2c(Cc3ccc([N+](=O)[O-])cc3)nn(CC(=O)N/N=C/c3ccc(Br)cc3)c(=O)c12
inactive: SR leukemia 97.6% | RPMI-8226 leukemia 91.2% | OVCAR-8 ovarian 48.9% | OVCAR-5 ovarian 96.9% | OVCAR-4 ovarian 17.9% | SK-OV-3 ovarian 86.2% | IGROV1 ovarian 95.9% | OVCAR-3 ovarian 50.1% | HS 578T breast 41.5% | NCI/ADR-RES ovarian 88.5%

COc1ccc(-c2ccc(SCC(=O)Nc3ccc(C#N)cc3)nn2)cc1
inactive: SR leukemia 89.2% | RPMI-8226 leukemia 91% | OVCAR-8 ovarian 88.8% | OVCAR-5 ovarian 101% | OVCAR-4 ovarian 83.8% | SK-OV-3 ovarian 91.6% | IGROV1 ovarian 88.4% | OVCAR-3 ovarian 121% | HS 578T breast 67.8% | NCI/ADR-RES ovarian 83.7%

CN1CCc2c(sc3ncnc(N/N=C/c4ccc5ccccc5c4)c23)C1
inactive: RPMI-8226 leukemia 42.6% | OVCAR-8 ovarian 78.6% | OVCAR-5 ovarian 88.6% | OVCAR-4 ovarian 73.9% | SK-OV-3 ovarian 96.1% | IGROV1 ovarian 87.9% | OVCAR-3 ovarian 75% | HS 578T breast 62.3% | NCI/ADR-RES ovarian 76.7%
active: SR leukemia 9.62%
